# Assay outcomes as filed in PubChem.
# In the library only some 3.5% were active in any assay of this set; here they are far more common.
# Pf apPOL block – Pf-apPOL inhibitors, biochemical, fluorescence | Recombinant Pf-apPOL, molecular beacon fluorescence, 1.5 h | inhibition, % at 10 µM | actives 0.25% (n = 210,000) | AID 1794808, 2022 | Plasmodium falciparum apicoplast DNA polymerase (apPOL)
# mHTT-CaM PPI inh – mutant huntingtin-calmodulin interaction inhibitors – biochemical, AlphaScreen, primary screen; AlphaScreen His-mHTT/GST-CaM binding, luminescence; inhibition, % at 15 µM; actives 3.6% (n = 190,000); AID 1671202, 2021;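 note: 0% = both proteins with DMSO and 100% = one protein alone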
# * hit, by the source's call; i = inactive; . = no result given; + = active, no number; ! = a repeat was not active. Cut-off read from the data, not from the text of the source: active = inhibition above about 50%; inactive = the rest.
SMILES,Pf apPOL block,mHTT-CaM PPI inh
CCN(CC)c1ccc(NC(=O)Cc2ccccc2)cc1,0,39
N=C1NC(=O)/C(=C\c2ccc(-c3cccc(C(F)(F)F)c3)o2)S1,-1,43
CCc1ccc(/C=C2\C(=O)Nc3ccc(Cl)cc32)cc1,-1,44
COc1ccc(C2=NN3C(C2)c2cccc(OC)c2OC3(C)C)cc1 (configuration not stated),-18,51*
COCCCNc1ccc(-c2nc(-c3ccccc3)no2)cn1,-6,-6
O=C1NC(=S)SC1=Cc1ccc(Sc2ccc(Cl)cc2)c([N+](=O)[O-])c1,69*,.
COc1ccc(OC)c(/C=C2\C=C(c3cc(OC)ccc3OC)OC2=O)c1,-8,12
CN1C(=CC=C2C(=O)Oc3ccccc3C2=O)C(C)(C)c2ccccc21,i,-7
Oc1oc(-c2ccc(Cl)cc2)nc1C=Nc1ccc(Br)cn1,-4,-3
Nc1cc(C2CCN(C(=O)c3cccnc3)CC2)no1,-3,1
c1cnc(-c2n[nH]c(C3CCCNC3)n2)cn1 (configuration not stated),-5,72*
COc1ccccc1CN1C(=O)CN(c2ccccc2)C(=O)C1c1ccncc1 (configuration not stated),2,2
Cn1c(NC(=O)c2ccc(N3C(=O)CCC3=O)cc2)cc(=O)n(C)c1=O,-3,-23
COc1ccc(Cl)cc1NC(=O)CSc1ccccn1,2,-14
Cc1ccc(N2C(=O)c3ccccc3NC2c2ccccc2)cc1C (configuration not stated),-2,-4
CC(C)(C)c1cc(Cl)c(O)c(N=Cc2cc3c(cc2[N+](=O)[O-])OCO3)c1,1,85*
CN(C)c1ccc(Nc2cccc3nccnc23)cc1,-8,61*
CCN1C(=O)c2cccc3c(NC(=O)COc4ccc(Cl)cc4)ccc1c23,-6,52*
COc1ccccc1N/C(C)=C/C(=O)c1ccccc1,-4,22
COc1ccc(-c2csc(Nc3ccc(C)c(Cl)c3)n2)cc1F,-1,88*
Cc1ccc(O)c(C2NC(=O)c3c(sc(C)c3C)N2)c1 (configuration not stated),-6,72*
CN(C)c1cccc(C(=O)N2CCC3(C2)C(=O)Nc2ccccc23)c1 (configuration not stated),-3,31
O=C(Nc1c2c(nn1-c1ccc(F)cc1)CS(=O)(=O)C2)c1cccs1,-4,3
CCN(CC)C(=O)c1cc2c(n1C)CCN(Cc1ccc(F)cc1)C2,-3,34
N#C/C(=C\c1ccccc1C(F)(F)F)c1nc2ccccc2c(=O)[nH]1,28,-3
SMILES,Pf apPOL block,mHTT-CaM PPI inh
O=C(Nc1c2c(nn1-c1ccccc1)CSC2)c1ccco1,-12,77*
O=C(NCc1ccc(N2CCOCC2)nc1)c1ccc(F)c(Cl)c1,0,-4
CCCc1cc(C2CCCN2Cc2ccc(OC)c(OC)c2OC)no1 (configuration not stated),3,-3
Cc1cc(O)cc2c1C(=O)C(=Cc1cc3ccccc3o1)O2,-2,55*
COc1ccccc1C1CC(c2ccc(C)cc2C)=NN1C(=O)CN1CCOCC1 (configuration not stated),-4,63*
CC1C(=O)N(c2ccccc2-c2ccccc2)CCN1C(=O)C1CC1 (configuration not stated),3,-2
CCOc1ccc(N2CC(c3nnc(NC(=O)c4cccc(C)c4)o3)CC2=O)cc1 (configuration not stated),1,4
O=C(Cc1csc(Nc2ccccn2)n1)Nc1ccc(F)c(C(F)(F)F)c1,7,26
CC(C)C1N=C(c2ccc3c(c2)OCO3)CC(c2cc(Br)ccc2O)N1 (configuration not stated),-3,31
Cn1c(-c2ccccc2)nn(CN2CCN(C(c3ccccc3)c3ccccc3)CC2)c1=S,.,-2
COCCN=C1Nc2ccccc2NC12CCCN(C(=O)c1ccc(OC)c(OC)c1)C2 (configuration not stated),-1,6
CC(C)(C)CC(C)(C)N=C1Nc2ccccc2N[C@]12C[C@H]1CCCC(=O)N3CC[C@@H](C2)[C@@H]13,-6,49
O=C(O)c1cc2c3c(c1)C1C=CCC1C(c1ccccc1F)N3CC1CC=CC21 (configuration not stated),-7,70*
CCN1CCN(C(=O)c2ccc(-c3nc(-c4ccc(F)cc4)no3)cc2)CC1,-4,8
CCN(CC)CCC(c1ccc(N(C)C)cc1)c1c(O)cc(OC)cc1OC (configuration not stated),-6,70*
CCN1CCc2c(sc(N)c2C#N)C1,-22,7
O=C1C(=C2C/C(=N/O)c3ccccc32)C(=O)c2ccccc21,.,+
CN(C(=O)C1CCCN(c2ncc(-c3cccc(F)c3)cn2)C1)C1CCCCC1 (configuration not stated),-2,17
O=C(NCCCN1CCCC1)c1ccc(N2CCNC(c3ccccc3)C2)nc1 (configuration not stated),-3,56*
